# Source: publication PMC7862700, “An all-to-all approach to the identification of sequence-specific readers for epigenetic DNA modifications on cytosine”
# Experiments:
# Experiment in all cases: DAPPL (digital affinity profiling via proximity ligation, sequencing); 10 mM Tris-HCl pH 7.5, 50 mM NaCl, 1 mM DTT, 4% glycerol, room temperature, 30 min; GST-TFs on glutathione beads, 16-mer random dsDNA library, 0.1% formaldehyde crosslink after washing; high values mean tight binding
# Conditions in all cases: protein: recombinant; tags: N-terminal GST; dsDNA, one strand shown
# [1] = biological target: T1, FLI1 (Homo sapiens, UniProt Q01543 1-452)
# T1 sequence: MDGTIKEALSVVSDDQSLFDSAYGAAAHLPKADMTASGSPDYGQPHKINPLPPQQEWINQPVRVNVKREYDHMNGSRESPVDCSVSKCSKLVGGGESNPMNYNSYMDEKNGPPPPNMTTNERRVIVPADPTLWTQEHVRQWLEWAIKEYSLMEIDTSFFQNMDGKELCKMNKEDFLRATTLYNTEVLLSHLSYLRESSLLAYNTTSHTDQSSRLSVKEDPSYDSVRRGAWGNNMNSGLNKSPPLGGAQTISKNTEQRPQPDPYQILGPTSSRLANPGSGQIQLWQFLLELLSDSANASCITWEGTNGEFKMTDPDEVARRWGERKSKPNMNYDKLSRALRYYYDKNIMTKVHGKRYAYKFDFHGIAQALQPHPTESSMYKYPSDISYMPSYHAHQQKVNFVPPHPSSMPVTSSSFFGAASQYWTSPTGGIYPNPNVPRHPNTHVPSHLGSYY
# Procedure, shortened: (§1)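 After expression in yeast as GST fusions, human transcription factors were bound to glutathione beads, DNA-barcoded and mixed with a tag-only sample. The pools were incubated with 200 nmole of a 16-mer random double-stranded DNA library in Tris/NaCl/DTT/glycerol buffer (30 min, room temperature), washed and crosslinked with 0.1% formaldehyde. Proximity ligation with BsaI/T4 ligase ran for 1 h at 37 °C, before PCR amplification and sequencing on an Illumina NextSeq500. Binding signal is a hexamer's read frequency for a factor divided by its frequency for the tag-only sample.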
# [2] = biological target: T2, ELK1 (Homo sapiens, UniProt P19419 1-428)
# T2 sequence: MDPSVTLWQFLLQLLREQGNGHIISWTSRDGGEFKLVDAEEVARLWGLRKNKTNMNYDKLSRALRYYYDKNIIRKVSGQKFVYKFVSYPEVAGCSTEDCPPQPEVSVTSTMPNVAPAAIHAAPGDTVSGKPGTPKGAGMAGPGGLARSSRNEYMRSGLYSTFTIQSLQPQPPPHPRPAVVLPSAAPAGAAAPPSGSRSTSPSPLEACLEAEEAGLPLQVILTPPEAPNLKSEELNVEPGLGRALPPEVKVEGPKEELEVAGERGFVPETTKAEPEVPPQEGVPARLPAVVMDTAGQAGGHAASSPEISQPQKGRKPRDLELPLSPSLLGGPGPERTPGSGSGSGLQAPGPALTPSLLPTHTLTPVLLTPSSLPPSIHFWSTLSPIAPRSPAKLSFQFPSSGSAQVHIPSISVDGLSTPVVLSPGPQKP
# Procedure, shortened: as §1
# [3] = biological target: T3, GABPA (Homo sapiens, UniProt Q06546 1-454)
# T3 sequence: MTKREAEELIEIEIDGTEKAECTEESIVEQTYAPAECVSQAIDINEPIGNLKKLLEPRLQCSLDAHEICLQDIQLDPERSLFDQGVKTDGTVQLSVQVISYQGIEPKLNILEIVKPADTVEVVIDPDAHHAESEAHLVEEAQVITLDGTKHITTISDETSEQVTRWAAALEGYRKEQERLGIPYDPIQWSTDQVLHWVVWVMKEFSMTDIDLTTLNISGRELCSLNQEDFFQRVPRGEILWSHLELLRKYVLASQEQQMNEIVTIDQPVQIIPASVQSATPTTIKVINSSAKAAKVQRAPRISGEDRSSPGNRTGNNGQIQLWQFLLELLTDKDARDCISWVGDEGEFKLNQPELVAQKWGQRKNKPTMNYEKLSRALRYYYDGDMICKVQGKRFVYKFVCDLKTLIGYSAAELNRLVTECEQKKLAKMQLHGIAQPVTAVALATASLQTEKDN
# Procedure, shortened: as §1
# [4] = biological target: T4, ERG (Homo sapiens, UniProt P11308 1-479)
# T4 sequence: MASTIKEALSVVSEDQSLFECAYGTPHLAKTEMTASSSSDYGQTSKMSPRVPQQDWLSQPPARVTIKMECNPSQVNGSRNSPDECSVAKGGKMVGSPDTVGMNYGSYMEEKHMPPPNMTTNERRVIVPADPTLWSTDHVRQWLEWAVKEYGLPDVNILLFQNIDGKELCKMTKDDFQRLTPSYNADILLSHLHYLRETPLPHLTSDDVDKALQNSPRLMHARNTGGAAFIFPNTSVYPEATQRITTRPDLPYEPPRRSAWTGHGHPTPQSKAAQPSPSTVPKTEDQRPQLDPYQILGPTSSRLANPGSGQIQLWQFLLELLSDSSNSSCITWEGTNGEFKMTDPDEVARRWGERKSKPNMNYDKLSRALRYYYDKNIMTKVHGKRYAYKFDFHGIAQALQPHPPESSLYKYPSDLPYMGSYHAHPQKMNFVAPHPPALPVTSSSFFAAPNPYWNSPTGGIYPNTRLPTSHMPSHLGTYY
# Procedure, shortened: as §1
# [5] = biological target: ELF1 (Homo sapiens, UniProt P32519 1-619)
# Procedure, shortened: as §1
# [6] = biological target: T5, EHF (Homo sapiens, UniProt Q9NZC4 1-300)
# T5 sequence: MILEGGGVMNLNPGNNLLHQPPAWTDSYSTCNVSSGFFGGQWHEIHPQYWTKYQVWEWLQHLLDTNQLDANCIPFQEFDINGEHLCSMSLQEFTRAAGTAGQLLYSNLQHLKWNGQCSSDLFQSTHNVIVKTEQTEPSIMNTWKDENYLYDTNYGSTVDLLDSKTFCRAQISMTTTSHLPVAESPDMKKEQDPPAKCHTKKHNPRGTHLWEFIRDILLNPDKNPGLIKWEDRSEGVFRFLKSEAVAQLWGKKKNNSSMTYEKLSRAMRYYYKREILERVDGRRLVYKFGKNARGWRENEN
# Procedure, shortened: as §1
# [7] = biological target: SPI1 (Homo sapiens, UniProt P17947 1-270)
# Procedure, shortened: as §1
# [8] = biological target: SPIB (Homo sapiens, UniProt Q01892 1-262)
# Procedure, shortened: as §1
# [9] = biological target: T6, ELK3 (Homo sapiens, UniProt P41970 1-407)
# T6 sequence: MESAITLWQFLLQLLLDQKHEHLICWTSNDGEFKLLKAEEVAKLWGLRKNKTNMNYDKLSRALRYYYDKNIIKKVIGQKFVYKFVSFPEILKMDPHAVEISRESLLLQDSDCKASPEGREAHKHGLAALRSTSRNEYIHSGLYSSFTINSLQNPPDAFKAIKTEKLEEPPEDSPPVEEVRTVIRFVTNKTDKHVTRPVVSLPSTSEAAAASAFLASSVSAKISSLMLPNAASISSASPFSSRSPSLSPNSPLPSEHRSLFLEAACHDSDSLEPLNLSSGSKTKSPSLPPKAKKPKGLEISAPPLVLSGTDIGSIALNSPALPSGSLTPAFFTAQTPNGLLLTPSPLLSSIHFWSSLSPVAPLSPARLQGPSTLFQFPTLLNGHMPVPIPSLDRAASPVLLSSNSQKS
# Procedure, shortened: as §1
# Chain of SPIB (Q01892 whole entry): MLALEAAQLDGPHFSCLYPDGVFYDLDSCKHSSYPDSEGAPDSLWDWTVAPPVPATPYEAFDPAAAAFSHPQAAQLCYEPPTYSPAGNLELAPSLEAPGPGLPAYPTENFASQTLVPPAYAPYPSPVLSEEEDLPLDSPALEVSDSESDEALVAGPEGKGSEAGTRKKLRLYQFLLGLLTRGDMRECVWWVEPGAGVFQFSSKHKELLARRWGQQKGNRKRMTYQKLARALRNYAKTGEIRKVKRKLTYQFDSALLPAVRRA
# Chain of ELF1 (P32519 whole entry): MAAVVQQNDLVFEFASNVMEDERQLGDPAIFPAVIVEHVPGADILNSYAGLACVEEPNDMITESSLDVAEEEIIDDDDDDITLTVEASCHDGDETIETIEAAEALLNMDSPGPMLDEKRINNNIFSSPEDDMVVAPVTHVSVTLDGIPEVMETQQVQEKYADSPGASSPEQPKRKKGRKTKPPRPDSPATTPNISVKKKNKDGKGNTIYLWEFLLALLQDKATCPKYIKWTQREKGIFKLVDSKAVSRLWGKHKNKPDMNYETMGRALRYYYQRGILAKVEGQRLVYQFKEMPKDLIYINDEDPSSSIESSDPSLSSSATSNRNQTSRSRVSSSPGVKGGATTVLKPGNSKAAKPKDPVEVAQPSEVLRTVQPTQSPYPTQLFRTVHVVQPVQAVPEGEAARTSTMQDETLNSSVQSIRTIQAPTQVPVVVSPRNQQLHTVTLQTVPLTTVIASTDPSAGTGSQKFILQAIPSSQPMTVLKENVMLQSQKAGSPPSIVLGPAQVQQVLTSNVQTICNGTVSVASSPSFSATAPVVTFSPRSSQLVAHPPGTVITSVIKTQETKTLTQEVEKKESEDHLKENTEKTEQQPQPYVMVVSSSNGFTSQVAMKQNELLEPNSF
sequence,measurement,setting,value
GGCTCC,binding signal,[1],"1.33 fold enrichment (6-mer frequency, TF over GST control)"
same,binding signal,[2],"1.29 fold enrichment (6-mer frequency, TF over GST control)"
same,binding signal,[3],"1.44 fold enrichment (6-mer frequency, TF over GST control)"
same,binding signal,[4],"1.35 fold enrichment (6-mer frequency, TF over GST control)"
same,binding signal,[5],"1.3 fold enrichment (6-mer frequency, TF over GST control)"
same,binding signal,[6],"1.31 fold enrichment (6-mer frequency, TF over GST control)"
same,binding signal,[7],"1.22 fold enrichment (6-mer frequency, TF over GST control)"
same,binding signal,[8],"1.39 fold enrichment (6-mer frequency, TF over GST control)"
same,binding signal,[9],"1.27 fold enrichment (6-mer frequency, TF over GST control)"
